Data: the supplement of paper PMC8728848
The entries come from a sample that favours the strongest signals as a whole.

Columns and labels:
Test in all cases: glycan array binding signal (z-score within array); higher = stronger binding
Settings in all cases: glycan notation: IUPAC condensed, linker removed
[1] = biological target: Fuc(a1-2)Gal(b1-3)GalNAc(b1-3)Gal
Method in brief: (§1)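 The Consortium for Functional Glycomics database supplied 3228 glycan arrays, of which those lacking an available protein sequence were dropped. The binding signal, a within-array Z-score, was averaged across arrays of the same protein sequence and across linkers. Negative scores can be read as non-binding.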

[2] = biological target: Fuc(a1-2)Gal(b1-3)GlcNAc(b1-3)GalNAc
Method in brief: as §1

[3] = biological target: Fuc(a1-2)Gal(b1-4)Glc
Method in brief: as §1

[4] = biological target: Fuc(a1-2)Gal(b1-4)GlcNAc6S
Method in brief: as §1

[5] = biological target: Fuc(a1-2)Gal(b1-4)[Fuc(a1-3)]GlcNAc(b1-2)[Fuc(a1-2)Gal(b1-4)[Fuc(a1-3)]GlcNAc(b1-4)]Man(a1-3)[Fuc(a1-2)Gal(b1-4)[Fuc(a1-3)]GlcNAc(b1-2)Man(a1-6)]Man(b1-4)GlcNAc(b1-4)GlcNAc
Method in brief: as §1

[6] = biological target: Fuc(a1-2)Gal(b1-4)[Fuc(a1-3)]GlcNAc(b1-3)Gal(b1-4)[Fuc(a1-3)]GlcNAc(b1-3)Gal(b1-4)[Fuc(a1-3)]GlcNAc
Method in brief: as §1

[7] = biological target: Fuc(a1-2)[Gal(a1-3)]Gal(b1-4)GlcNAc(b1-2)Man(a1-3)[Fuc(a1-2)[Gal(a1-3)]Gal(b1-4)GlcNAc(b1-2)Man(a1-6)]Man(b1-4)GlcNAc(b1-4)GlcNAc
Method in brief: as §1

[8] = biological target: Fuc(a1-2)[Gal(a1-4)]Gal(b1-4)GlcNAc
Method in brief: as §1

[9] = biological target: Fuc(a1-2)[GalNAc(a1-3)]Gal(b1-4)GlcNAc(b1-3)GalNAc
Method in brief: as §1

[10] = biological target: Fuc(a1-3)[Gal(b1-4)]GlcNAc(b1-6)GalNAc
Method in brief: as §1

[11] = biological target: Fuc(a1-3)[Gal3S(b1-4)]Glc
Method in brief: as §1

[12] = biological target: Fuc(a1-3)[GalNAc(b1-4)]GlcNAc
Method in brief: as §1

[13] = biological target: Gal(a1-3)Gal(b1-3)GlcNAc
Method in brief: as §1

[14] = biological target: Gal(a1-4)Gal(b1-4)GlcNAc(b1-2)Man(a1-3)[Gal(a1-4)Gal(b1-4)GlcNAc(b1-2)Man(a1-6)]Man(b1-4)GlcNAc(b1-4)GlcNAc
Method in brief: as §1

[15] = biological target: Gal(b1-3)GalNAc
Method in brief: as §1

[16] = biological target: Gal(b1-3)GalNAc(b1-4)Gal(b1-4)Glc
Method in brief: as §1

[17] = biological target: Gal(b1-3)GlcNAc(a1-6)Gal(b1-4)GlcNAc
Method in brief: as §1

[18] = biological target: Gal(b1-3)GlcNAc(b1-3)Gal(b1-4)GlcNAc(b1-2)Man(a1-3)[Gal(b1-3)GlcNAc(b1-3)Gal(b1-4)GlcNAc(b1-2)Man(a1-6)]Man(b1-4)GlcNAc(b1-4)GlcNAc
Method in brief: as §1

[19] = biological target: Gal(b1-3)[Fuc(a1-4)]GlcNAc(b1-3)Gal(b1-4)[Fuc(a1-3)]GlcNAc
Method in brief: as §1

[20] = biological target: Gal(b1-4)Gal
Method in brief: as §1

[21] = biological target: Gal(b1-4)GlcNAc(b1-2)Man(a1-6)[GlcNAc(b1-2)Man(a1-3)]Man(b1-4)GlcNAc(b1-4)GlcNAc
Method in brief: as §1

[22] = biological target: Gal(b1-4)GlcNAc(b1-3)Gal(b1-4)GlcNAc(b1-3)Gal(b1-4)GlcNAc(b1-3)Gal(b1-4)GlcNAc(b1-3)Gal(b1-4)GlcNAc(b1-2)Man(a1-3)[Gal(b1-4)GlcNAc(b1-3)Gal(b1-4)GlcNAc(b1-3)Gal(b1-4)GlcNAc(b1-3)Gal(b1-4)GlcNAc(b1-3)Gal(b1-4)GlcNAc(b1-2)Man(a1-6)]Man(b1-4)GlcNAc(b1-4)GlcNAc
Method in brief: as §1

[23] = biological target: Gal(b1-4)GlcNAc(b1-3)Gal(b1-4)GlcNAc(b1-3)Gal(b1-4)GlcNAc(b1-3)Gal(b1-4)GlcNAc(b1-3)Gal(b1-4)GlcNAc(b1-2)[Gal(b1-4)GlcNAc(b1-3)Gal(b1-4)GlcNAc(b1-3)Gal(b1-4)GlcNAc(b1-3)Gal(b1-4)GlcNAc(b1-3)Gal(b1-4)GlcNAc(b1-6)]Man(a1-6)[Gal(b1-4)GlcNAc(b1-3)Gal(b1-4)GlcNAc(b1-3)Gal(b1-4)GlcNAc(b1-3)Gal(b1-4)GlcNAc(b1-3)Gal(b1-4)GlcNAc(b1-2)Man(a1-3)]Man(b1-4)GlcNAc(b1-4)[Fuc(a1-6)]GlcNAc
Method in brief: as §1

[24] = biological target: Gal3S(b1-4)[Fuc(a1-3)]Glc6S
Method in brief: as §1

[25] = biological target: Gal6S(b1-4)GlcNAc6S
Method in brief: as §1

[26] = biological target: GalNAc(b1-4)GlcNAc(b1-2)Man
Method in brief: as §1

[27] = biological target: GalNAc(b1-4)GlcNAc6S
Method in brief: as §1

[28] = biological target: GalNAc3S(b1-4)[Fuc(a1-3)]GlcNAc
Method in brief: as §1

[29] = biological target: GlcA(b1-3)Gal
Method in brief: as §1

[30] = biological target: GlcNAc(a1-6)Gal(b1-4)GlcNAc
Method in brief: as §1

[31] = biological target: GlcNAc(b1-2)[GlcNAc(b1-4)]Man(a1-3)[GlcNAc(b1-2)Man(a1-6)]Man(b1-4)GlcNAc(b1-4)GlcNAc
Method in brief: as §1

[32] = biological target: GlcNAc(b1-3)Gal(b1-4)Glc
Method in brief: as §1

[33] = biological target: GlcNAc(b1-4)GlcNAc
Method in brief: as §1

[34] = biological target: GlcNAc(b1-4)[GlcNAc(b1-6)]GalNAc
Method in brief: as §1

[35] = biological target: Man(a1-2)Man(a1-2)Man(a1-3)Man
Method in brief: as §1

[36] = biological target: Man(a1-2)Man(a1-3)[Man(a1-2)Man(a1-6)]Man(a1-6)[Man(a1-2)Man(a1-2)Man(a1-3)]Man
Method in brief: as §1

[37] = biological target: Neu5Ac(a2-3)Gal
Method in brief: as §1

[38] = biological target: Neu5Ac(a2-3)Gal(b1-3)GlcNAc(b1-2)Man(a1-3)[Neu5Ac(a2-3)Gal(b1-3)GlcNAc(b1-2)Man(a1-6)]Man(b1-4)GlcNAc(b1-4)GlcNAc
Method in brief: as §1

[39] = biological target: Neu5Ac(a2-3)Gal(b1-3)[Fuc(a1-4)]GlcNAc(b1-3)Gal(b1-4)[Fuc(a1-3)]GlcNAc
Method in brief: as §1

[40] = biological target: Neu5Ac(a2-3)Gal(b1-4)Glc
Method in brief: as §1

[41] = biological target: Neu5Ac(a2-3)[Neu5Ac(a2-6)]GalNAc
Method in brief: as §1

[42] = biological target: Neu5Ac(b2-6)GalNAc
Method in brief: as §1

B1: FimA (Actinomyces oris) (protein)
chain: MHHHHHHSSGVDLGTENLYFQSNAETPNYGNIKTDATGSLVIHKHLTGGGKDIGTPTGTAQNADDKGPAVEGVVFTAYPITDINLKDPAGWDTISNLSRTGVPDSACANPAAPTLGAHQFGTPKVSPATTKEGLATITEMPVQAYLVCETTTPGDIVQKAKPFVVTIPHPNTAAGADGQWIYDVNVYPKNEAIDVDKTIQAQKLNGYGVGSLIKFPVESTAPTLDAKSFYKYFQLKDTLDERLSEVTATDVSLEGTPLQPTDYKVETKQQTVTVTFTAEGLKKIKAAPGKKVSAVFQGKVTKAGNGAITNRAQVISDTLYAEQPPTPETPPTDPENPPTSDEVISRWGDLSIKKVDTHQQGQTKAGLQGAQFQLYKAKNAYANTCSNEKEGAPIAINGQTTLTTDAQGAIDIKGLFISDSIDGADRDNQVNAMERCYVLVETKAPAGYVLPAGNGAATPVKVKAGEETTDNVTVENTKQSVPGLPLTG
Question: What does the source list for B1?
Answer: glycan array binding signal (z-score) [1]: 11.8; glycan array binding signal (z-score) [2]: -0.927; glycan array binding signal (z-score) [3]: -0.719; glycan array binding signal (z-score) [4]: -0.627; glycan array binding signal (z-score) [5]: -0.358; glycan array binding signal (z-score) [6]: -0.317; glycan array binding signal (z-score) [7]: 5.11; glycan array binding signal (z-score) [8]: 5.14; glycan array binding signal (z-score) [9]: -0.408; glycan array binding signal (z-score) [10]: -0.64; glycan array binding signal (z-score) [11]: -0.294; glycan array binding signal (z-score) [12]: 3.5; glycan array binding signal (z-score) [13]: -0.412; glycan array binding signal (z-score) [14]: -0.497; glycan array binding signal (z-score) [15]: 0.278; glycan array binding signal (z-score) [16]: 3.27; glycan array binding signal (z-score) [17]: -0.165; glycan array binding signal (z-score) [18]: -0.744; glycan array binding signal (z-score) [19]: 0.459; glycan array binding signal (z-score) [20]: 0.292; glycan array binding signal (z-score) [21]: -0.044; glycan array binding signal (z-score) [22]: 3.42; glycan array binding signal (z-score) [23]: 5.1; glycan array binding signal (z-score) [24]: 3.23; glycan array binding signal (z-score) [25]: 4.75; glycan array binding signal (z-score) [26]: -0.783; glycan array binding signal (z-score) [27]: 4.1; glycan array binding signal (z-score) [28]: -0.099; glycan array binding signal (z-score) [29]: 0.311; glycan array binding signal (z-score) [30]: -1.18; glycan array binding signal (z-score) [31]: -0.403; glycan array binding signal (z-score) [32]: -0.311; glycan array binding signal (z-score) [33]: -0.621; glycan array binding signal (z-score) [34]: -0.564; glycan array binding signal (z-score) [35]: 4.88; glycan array binding signal (z-score) [36]: -0.88; glycan array binding signal (z-score) [37]: -0.143; glycan array binding signal (z-score) [38]: -0.233; glycan array binding signal (z-score) [39]: 0.196; glycan array binding signal (z-score) [40]: -0.06; glycan array binding signal (z-score) [41]: 0.518; glycan array binding signal (z-score) [42]: -0.85
